Compound activity: PubChem BioAssay, several laboratories
This is a sample that favours compounds with a hit; in the whole collection about 28% have one here.
PLK1 inh = human PLK1 kinase inhibitors, primary screen, biochemical, TR-FRET; Serine/threonine-protein kinase PLK1 (Homo sapiens), P53350; recombinant PLK1 kinase, TR-FRET peptide phosphorylation; inhibition, % at 10 µM; hit rate 0.53% among 97,000;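 active means inhibition of 50% or more in the single-concentration screen; inactive means inhibition below 50%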
CYP2C19 act = human CYP2C19 activators, primary screen, biochemical, luminescence. Cytochrome P450 2C19 (Homo sapiens), P33261. recombinant CYP2C19, luciferin-H EGE luminescence; active compounds read high; 0 = fully inhibited enzyme, 1 = untreated enzyme. activation factor at 5 µM. 96,000 tested, under 10 active;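 active means activation factor of at least 2 at 5 µM in the primary screen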
Target sequence (P33261 whole entry, looked up): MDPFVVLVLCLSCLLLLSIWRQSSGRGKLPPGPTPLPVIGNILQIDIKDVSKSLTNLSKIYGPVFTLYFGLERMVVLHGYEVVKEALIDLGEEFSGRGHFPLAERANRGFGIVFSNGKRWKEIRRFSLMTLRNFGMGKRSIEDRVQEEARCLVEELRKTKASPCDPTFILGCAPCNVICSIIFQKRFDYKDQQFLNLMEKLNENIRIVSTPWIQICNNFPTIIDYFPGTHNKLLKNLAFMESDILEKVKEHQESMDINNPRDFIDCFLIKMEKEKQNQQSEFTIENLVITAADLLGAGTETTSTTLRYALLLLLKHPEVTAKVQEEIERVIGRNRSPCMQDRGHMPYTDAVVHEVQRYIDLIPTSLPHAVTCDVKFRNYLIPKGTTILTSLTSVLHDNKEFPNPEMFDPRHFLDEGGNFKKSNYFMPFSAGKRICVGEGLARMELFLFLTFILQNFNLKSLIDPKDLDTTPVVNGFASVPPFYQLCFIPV
CYP2C19 inh = blockers of cytochrome P450 2C19 activity – biochemical, luminescence, ADME assay, primary screen. hit rate 21% among 96,000. CYP2C19 Supersomes, luciferin-H EGE luminescence, 30 min. inhibition, % at 5 µM. P33261;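 active means CYP2C19 inhibition above a set limit at 5 µM in the primary screen, cut at about 50% in these data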
Plk1 PBD FP = Plk1 polo box domain binding inhibitors, primary screen, biochemical, fluorescence polarization; inhibition, %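 (tested at about 20 µM)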; hit rate 0.13% among 97,000; Plk1 PBD phosphopeptide binding; in the data active means inhibition above about 34%, passing the limit was not always enough
CYP2C9 inhib = blockers of cytochrome P450 2C9 activity – biochemical, luminescence, ADME assay, primary screen | P11712 | CYP2C9 Supersomes, luciferin-H conversion | inhibition, % at 5 µM | hit rate 20% among 96,000 | AID 777, 2007;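 active means blocking of liver enzyme CYP2C9 beyond about 50% at 5 µM, limit read from the data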
CYP2C9 act = human CYP2C9 activators, primary screen, biochemical, luminescence. AID 1024, 2008. hit rate 1.4% among 96,000. activation factor at 5 µM. Cytochrome P450 2C9 (Homo sapiens), P11712. recombinant CYP2C9, luciferin-H conversion; active compounds read high; factor 1 = untreated enzyme, 0 = blocked;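 active means activation factor of 2 or more for CYP2C9 at a 5 µM dose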
Hits are given with their value; n = inactive; x = no result shown; ! = a repeat was not active.

SMILES	PLK1 inh	CYP2C19 act	CYP2C19 inh	Plk1 PBD FP	CYP2C9 inhib	CYP2C9 act
Cc1cc(NS(=O)(=O)c2ccccc2)cc(Cl)c1O	n	n	100	n	n	n
Cc1ccc(S(=O)(=O)Nc2ccc(-c3nc4cc(NS(=O)(=O)c5ccc(C)cc5)ccc4o3)cc2)cc1	n	n	80.9	n	96.7	n
O=C(O)c1ccc(S(=O)(=O)Nc2ccc(F)c(Cl)c2)cc1	n	n	n	n	n	n
Cc1cccc2cc(COC(=O)c3cccnc3)c(=O)[nH]c12	n	n	51.7	n	n	n
O=c1cc2c(nn1Cc1ccc(Cl)cc1Cl)-c1ccccc1CC2	n	n	51	n	67	n
O=C(Cc1c(F)cccc1Cl)NCC1CCCO1 (configuration not stated)	n	n	n	n	n	n
CCCCN1C(=O)C(O)(CC(=O)c2ccco2)c2cc(Br)ccc21 (configuration not stated)	x	n	67.2	x	n	n
N#Cc1c(NC(=O)CSc2nc(N)cc(=O)[nH]2)sc2c1CCCCCC2	n	n	58	n	n	n
O=C(c1noc2c1CCCC2)N1CCCCC1	x	n	n	x	n	n
O=C(CCS(=O)(=O)c1cccs1)Nc1ccc(C(=O)NCc2ccccc2)cc1	n	n	78	n	60	n
COc1cc(C)c(S(=O)(=O)N2CCCC2)cc1C	n	n	88	n	n	n
CCOc1c(C)cc(-c2ncccc2O)cc1C	n	n	69!	n	n	n
CCOC(=O)c1c(C)oc2ccc(NS(=O)(=O)c3ccc4c5c(cccc35)C(=O)N4)cc12	n	x	x	n	x	x
O=C(c1cc(-c2cccc(O)c2)on1)N1CCOCC1	x	n	59	x	n	n
O=C(NCCC1=CCCCC1)c1ccc2c(=O)n3c(nc2c1)CCCCC3	n	n	75	n	94	n
CCOC(=O)NCc1ccc(S(=O)(=O)Nc2ccc(C)cc2)cc1	n	x	x	n	x	x
Clc1ccc(OCc2nnc(SCc3nnc(-c4ccccc4)o3)o2)c(Cl)c1	n	n	92	n	n	n
CCOC(=O)c1c(CN2CCOCC2)n(-c2ccccc2)c2cc(Br)c(O)c(CN(C)C)c12	n	n	n	n	n	n
Cc1cc(C)c(C(N)=O)c(NC(=O)Nc2ccccc2Cl)n1	n	n	n	n	n	n
CCC(C)NC(=O)c1c(F)c(F)c(F)c(F)c1F (configuration not stated)	n	x	x	n	x	x
CN(C)S(=O)(=O)c1cccc(C(=O)NCCc2ccccc2)c1	n	n	n	n	n	n
CCOC(=O)C(=Cc1ccc(-c2ccsc2C(=O)OC)o1)C(=O)OCC	n	n	n	n	50	n
COCCCNC(=O)c1ccccc1SC	n	n	n	n	n	n
CSc1nc2sc(-c3ccccc3)cc2c(=O)n1N	n	n	69	n	78	n
O=C(Nc1ccc2c(c1)OCO2)C1CC(c2ccc(F)cc2)=NO1 (configuration not stated)	n	n	53.4	n	n	n
Cc1cccc(N2CCN(C(=O)c3cc4ccccc4oc3=O)CC2)c1C	n	n	n	n	n	n
O=C(Nc1cc(Sc2nc3ccccc3s2)cc([N+](=O)[O-])c1)c1ccccc1F	n	n	n	n	71	n
CC1(C)CC(=O)C(CCC(=O)c2ccccc2)C(C)(C)N1 (configuration not stated)	n	n	n	n	n	n
Cc1cc(C)n2nc(SCC(=O)c3ccc[nH]3)nc2n1	n	n	n	n	55	n
